Shown are actives, neighbours in structure and some others; about 0.64% of the full set was active somewhere.
PTPN22 act: LYP (human) phosphatase activation. Q9Y2R2. recombinant LYP, DiFMUP fluorescence; 0 = plate median, 100 = signal doubled. activation, % at 2 µM. 96,000 compounds, 0.11% hits. AID 697;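 active = activation at 2 µM above a set limit, the mean plus 5 SD, cut at about 37% in these data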
sEH inh: inhibitors of human soluble epoxide hydrolase. P34913. recombinant human sEH enzymatic activity assay. inhibition, % at 2 µM. 91,000 compounds, 0.34% hits; in the data active = inhibition above about 80%
MT1-MMP txn act: MT1-MMP promoter transcription activation. HT1080 MT1-MMP promoter luciferase reporter, luminescence, overnight; hits give high values. activation factor at 10 µM. 86,000 compounds, 0.16% hits. AID 750;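 active = activation factor of at least 2 for MT1-MMP transcription at 10 µM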
Ec RNAP inh: blocks E. coli RNA polymerase transcription; AID 559; fluorescence transcription assay; P0A8V2; 62,000 compounds, 0.2% hits; inhibition, %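 (tested at 10 µM)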; in the data active = inhibition above about 20%;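 also: 0% = enzyme without compound and 100% = no enzyme blank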
sEH activator: activators of human soluble epoxide hydrolase. P34913. purified human sEH enzymatic activity, activator screen. activation, % at 2 µM. 91,000 compounds, 0.04% hits. AID 717; in the data active = activation above about 37%
LYP inh 2: LYP (human) phosphatase inhibition; Q9Y2R2; recombinant LYP catalytic domain, DiFMUP fluorescence; inhibition, % at 2 µM; 96,000 compounds, 0.21% hits; AID 640;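 active = inhibition at 2 µM at or above a set limit, the screen mean plus 3 SD, cut at about 24% in these data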;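 also: 0% = DMSO with enzyme and 100% = enzyme fully blocked by orthovanadate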
The depositor's hits bear a star; . = not tested or not shown.

SMILES	PTPN22 act	sEH inh	MT1-MMP txn act	Ec RNAP inh	sEH activator	LYP inh 2
CC(C)NC(=S)N/N=C1\CCCCC1C1CCCCC1 (configuration not stated)	0	3	.	.	-2	0
Cc1ccc(CCNC(=O)C2CCCN(S(=O)(=O)c3cccc4nsnc34)C2)cc1 (configuration not stated)	-4	83*	1	5	-83	3
Cc1cc(SCC(=O)N/N=C/c2ccc(O)c(O)c2O)c(C)cc1Br	-57	-4	.	.	2	57*
O=C(NCc1cccs1)C(Cc1ccccc1)n1cccc1 (configuration not stated)	.	.	1.1	23*	.	.
CCCOC(=O)c1ccc(NC(=O)c2cc(OC)c(OC)c(OC)c2Br)cc1	-4	5	.	.	-2	9
Cc1ccc(CSc2nnc(-c3ccccc3N)c(=O)[nH]2)cc1	-30	-5	1.1	.	3	29*
O=C(Nc1cccc(Br)c1)c1ccc(Cl)c(S(=O)(=O)N2CCOCC2)c1	1	95*	1.3	.	-95	-1
CCC(C)NC(=O)Nc1ccc2c(c1)N(C)C(=O)c1ccccc1S2 (configuration not stated)	-14	88*	1.4	.	-88	13
CC(C)(C)SCCNC(=O)c1ccc(Cl)c(S(=O)(=O)N2CCOCC2)c1	3	86*	1.1	.	-86	-7
Cc1ccc(NC(=S)NCCN2CCOCC2)cc1C	-17	-35	.	.	38*	20
O=P(COc1ccccc1)(c1ccccc1)c1ccccc1	-6	15	.	.	-11	10
COC(=O)c1ccc(C(/C=C/[C@@H](C)C(=O)NCCN2CCCC2)NC(=O)OCc2ccccc2)cc1 (some centres not stated)	.	.	1.1	.	.	.
O=C(Nc1cccc(S(=O)(=O)C(F)F)c1)c1ccc(Cl)c(S(=O)(=O)N2CCOCC2)c1	.	.	1.2	6	.	.
CC1CCCN(S(=O)(=O)c2ccc(C(=O)Nc3nnc(-c4ccccc4Cl)o3)cc2)C1 (configuration not stated)	-10	82*	0.9	9	-82	9
CCNC(=O)COc1cc(C)c(Cl)c(C)c1	-25	-7	1	.	5	25*
O=C(CSCc1ccc(Cl)cc1)N/N=C/c1ccc(Cl)cc1Cl	2	80*	.	.	-80	1
Cc1nn(-c2ccccc2)c(C)c1NC(=O)c1cccs1	-3	-2	.	-8	3	2
CCN(CC)S(=O)(=O)c1cccc(-c2nnc(SC(C)C(=O)NCCC3=CCCCC3)o2)c1 (configuration not stated)	-5	85*	1.1	-5	-84	3
S=c1[nH]ncn1/N=C/c1ccccc1	11	9	1.3	4	-10	-12
CCCN(CCC)CCCNC(=O)c1cc2c(=O)n(C)c3ccccc3c2n1C	-2	.	1.1	50*	.	-1
COC(=O)c1sccc1NC(=O)c1ccc(Cl)s1	2	-6	1.3	3	9	-2
O=C(CCn1[nH]c(=O)c2ccccc2c1=O)N1CCOCC1	7	-20	1	.	17	-8
COc1ccc2[nH]c(=O)c(C(c3nnnn3C3CCCC3)N3CCN(Cc4ccc5c(c4)OCO5)CC3)cc2c1 (configuration not stated)	-5	-16	1.1	.	13	7
Cc1cc(Cl)c(S(=O)(=O)N2CCN(c3ccc(F)cc3)CC2)cc1OCC(=O)NC1CCCCC1	-1	-2	1.2	.	4	4
C=CCn1c(SCC(=O)c2ccc(NS(=O)(=O)c3ccccc3)cc2)nnc1-c1cccs1	.	.	1.2	26*	.	.
SMILES	PTPN22 act	sEH inh	MT1-MMP txn act	Ec RNAP inh	sEH activator	LYP inh 2
O=C(NNC(=O)c1ccc2ccccc2c1O)c1ccccc1Cl	-20	-8	.	.	11	24*
COc1ccccc1N1CCN(C(=O)CCn2c(=O)[nH]c3ccsc3c2=O)CC1	-1	-9	1.2	8	10	-1
Cc1cc(NCCOCCO)n2ncc(-c3ccc(Cl)cc3)c2n1	-5	-1	1.2	.	4	-2
COC(=O)N1C2(C=CC1(C)C(=O)NCc1ccccn1)CCCCC2 (configuration not stated)	.	.	1.1	.	.	.
O=C(O)/C=C/c1ccc(O)c(O)c1	.	.	1	21*	.	.
O=C(OCc1nc2ccccc2c(=O)[nH]1)c1cccs1	3	-15	1.4	4	13	-3
Cc1nc(SCC(=O)c2ccc(Cl)cc2)c([N+](=O)[O-])[nH]1	-9	-9	.	.	10	11
Cc1cc(C(F)F)nn1CC(=O)NCc1ccccc1F	3	-16	1.1	.	16	-7
